Values without a mark were called inactive. Records with an inconclusive call do not appear. The source made the active and inactive calls. Unless noted, the call rests on the fitted dose curve; in most records, active means well fitted curve in either direction with a large enough effect (not every such curve was filed as active); inconclusive means small, poorly fitted or top-dose-only effect, or another doubt; inactive means flat fitted curve, though single readings scatter. A value given as a limit tells only on which side of the number the result lay.

In test [1] the target is Lysosomal acid glucosylceramidase (Homo sapiens) (UniProt P04062). Nature of the test: Glucocerebrosidase-p2 (AID 348; in the data active means potency below about 10 µM; further: potency means the concentration at half of the fitted maximal effect). To be noted: purified GBA, blue fluorogenic substrate, 40 min. In a few lines: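 Compounds titrated from 0.6 nM upwards against 0.2 nM enzyme in pH 5.9 citric acid/KH2PO4, taurocholate, tween-20; blue fluorogenic substrate 80 uM, 40 min room temperature, stopped and read Ex 365/Em 440 for AC50.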
Lysosomal acid glucosylceramidase (Homo sapiens), sequence (P04062 whole entry, looked up): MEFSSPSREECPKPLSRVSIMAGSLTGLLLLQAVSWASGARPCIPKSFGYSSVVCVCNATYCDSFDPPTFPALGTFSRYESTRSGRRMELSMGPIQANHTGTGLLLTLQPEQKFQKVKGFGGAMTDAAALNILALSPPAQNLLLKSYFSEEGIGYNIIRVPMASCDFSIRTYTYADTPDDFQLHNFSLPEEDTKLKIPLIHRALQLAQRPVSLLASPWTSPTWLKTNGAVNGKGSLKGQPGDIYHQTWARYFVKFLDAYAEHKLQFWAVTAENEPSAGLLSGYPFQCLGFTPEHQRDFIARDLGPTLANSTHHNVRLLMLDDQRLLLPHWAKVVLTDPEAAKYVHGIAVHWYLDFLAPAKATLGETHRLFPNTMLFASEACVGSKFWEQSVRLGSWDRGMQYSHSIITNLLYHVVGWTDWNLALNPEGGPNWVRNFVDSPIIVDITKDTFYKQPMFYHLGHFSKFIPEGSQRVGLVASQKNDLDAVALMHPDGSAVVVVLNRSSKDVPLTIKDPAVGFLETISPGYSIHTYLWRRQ

A short description of test [2]: AP1 Signaling Pathway (AID 357).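 Further: ME-180 reporter cells stimulated with EGF at its EC50 level; on the % scale 0 is the no-effect control and ±100 the full control effect.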 The note with it: ME-180 AP-1-bla reporter, EGF-induced, beta-lactamase ratio, 5 h; at 7.69 µM (top of the series) unless noted. In a few lines:
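Modulation of EGF-driven AP-1 transcription was assessed with a beta-lactamase reporter in ME-180 cells. Compound and EC50 EGF were co-incubated 5 hours at 37 °C before 2.5-hour CCF4 loading at room temperature and dual-emission reading.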

The target in test [3] is Cytochrome P450 1A2 (Homo sapiens) (UniProt P05177). Nature of the test: p450-cyp1a2 (AID 410; calls by dose curve; further: potency means the concentration at half of the fitted maximal effect;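 on activity change, negative = inhibition: -100% = full effect of reference inhibitor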). To be noted: recombinant CYP1A2, luciferin-ME demethylation, luminescence; series mostly up to 11.4 µM. The method, boiled down:
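Luminescent readout of luciferin formed from Luciferin-ME by human CYP1A2; data normalized against complete inhibition by 57 uM furafylline. Enzyme 20nM, substrate 100uM at Km, 100mM KPO4 buffer, 60 min reaction at room temperature.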

A short description of test [4]: NFAT Signaling Pathway (AID 444).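 Further: carbachol stimulus at about its EC50 of 1 µM final; on the % scale 0 is the no-effect control and ±100 the full control effect.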 The note with it: Jurkat NFAT-bla M1, carbachol, beta-lactamase ratio, 5 h; at 7.69 µM (top of the series) unless noted. In a few lines: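 Jurkat cells with NFAT-driven β-lactamase reporter and co-expressed M1 receptor, stimulated with carbachol (final 1 uM, ~EC50), compound titration, 5 h at 37 °C. CCF4 loaded 1 h at RT; 460/530 nm ratio gave %activity and AC50.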

The nature of test [5]: Stat Signaling Pathway (AID 446).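 Further: ME-180 cervical cancer cells given 40 pM IL-6 alongside compound; SIE-controlled beta-lactamase reporter measured as 460/530 nm FRET emission ratio; on the % scale 0 is the no-effect control and ±100 the full control effect.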 The note with it: ME-180 SIE beta-lactamase reporter, IL-6 stimulated, 5 h; at 7.69 µM (top of the series) unless noted. In a few lines: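 Screening format detects activators and inhibitors alike: ME-180 SIE-bla cells stimulated at 40 pM IL-6 for 5 hrs with compound, then dual-emission beta-lactamase read at 405 nm excitation.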
Test [6] concerns the target Glucocorticoid receptor (Homo sapiens) (UniProt P04150). Nature of the test: GR-GFP Redistribution (AID 450;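 active means compounds whose dose series gives a full or clear partial fitted curve of increased nuclear translocation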; further: potency means the concentration at half of the fitted maximal effect). The note with it: U2OS GR-GFP nuclear translocation, laser cytometry, 2 h.
The target is the same in test [7]. Nature of the test: GR-EFC Redistribution (AID 451; calls by dose curve; further: potency means the concentration at half of the fitted maximal effect). The note with it: CHO-K1 GR-EFC translocation, beta-gal luminescence, 2 h. The method, boiled down: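 CHO-K1 cells expressing nuclear EA and GR-ED fragments of b-gal; compounds titrated up to 46 uM final, 2 h at 37 C. GR nuclear translocation read as complemented b-gal luminescence after 1 h RT detection.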
Test [8] addresses Mitogen-activated protein kinase 10 (Mus musculus) (UniProt Q61831). Nature of the test: JNK3 AlphaScreen Assay (AID 530).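 Further: kinase came from lysate of stimulated human HepG2 cells; signal reports phosphorylation of biotinylated GST-cJun 1-79 at Ser73 with 10 µM ATP; on the % scale 0 is the no-effect control and ±100 the full control effect.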 To be noted: JNK3 lysate, c-Jun phosphorylation; series mostly up to 11.4 µM. In a few lines: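 Pre-activated (IL-1β/TNFα) JNK3 in HepG2 lysates phosphorylates biotin-GST-cJun(1-79), 10 uM ATP; anti-phospho-cJun(Ser73) AlphaScreen read at room temperature, pH 7.6 Tris buffer. Compounds pre-incubated 15 min as titrations.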
For orientation: In Alpha technology, singlet oxygen from a donor bead excites a nearby acceptor bead.

Test [9] concerns the target 3',5'-cyclic-AMP phosphodiesterase 4B (Homo sapiens) (UniProt Q07343). As to the kind of experiment: qHTS Assay for Inhibitors of PDE-IV (AID 607; active means well fitted activation curve with a large enough effect in the main read-out, with a control signal flat, not every such curve was filed as active; further: % of control where 0% means no effect). To be noted: HEK293 ACTOne CNG channel cells, membrane potential fluorescence; series mostly up to 22.9 µM. The method, boiled down:
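The readout is membrane depolarisation from a cAMP-sensing CNG channel, detected with a potential dye at ex 535/em 590. Cells were HEK293-derived (endogenous PDE-IV) at 1000 cells/well, titrated up to 22.9 uM final.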

The target of test [10] is Cytochrome P450 3A4 (Homo sapiens) (UniProt P08684). Nature of the test: qHTS Assay for Activators of Cytochrome P450 3A4 (AID 885; active means well fitted curve in the direction sought with a large enough effect; an effect the other way counts as inactive or inconclusive; further: nearly all actives have a fitted effect of over 65% in size). The note with it: recombinant CYP3A4, Luciferin-PPXE luminescence, 60 min; series mostly up to 11.4 µM. The method, boiled down:
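Steps: enzyme/substrate mix dispensed; compound added, 10 min RT; NADPH regeneration solution added, 60 min RT; luciferin detection buffer stops reaction; 20 min later luminescence measured.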
On the technique in general: Quantitative high-throughput screening tests each substance at several concentrations.

For test [11], the target named is Cytochrome P450 2C19 (Homo sapiens) (UniProt P33261). Nature of the test: qHTS Assay for Inhibitors and Substrates of Cytochrome P450 2C19 (AID 899; active means well fitted curve in the direction sought with a large enough effect; an effect the other way counts as inactive or inconclusive; further: nearly all actives have a fitted effect of over 60% in size; further: potency means the concentration at half of the fitted maximal effect). The note with it: recombinant CYP2C19, luciferin-H EGE luminescence; series mostly up to 11.4 µM. In a few lines: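 5 nM human CYP2C19 with 10uM Luciferin-H EGE (at KM) in 50mM KPO4, compound preincubated 10 min at 37C, then NADPH regeneration for 60 min at 37C. Luciferin read by luminescence after detection reagent; normalized to 57uM ketoconazole as full inhibition.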
Cytochrome P450 2C19 (Homo sapiens), sequence (P33261 whole entry, looked up): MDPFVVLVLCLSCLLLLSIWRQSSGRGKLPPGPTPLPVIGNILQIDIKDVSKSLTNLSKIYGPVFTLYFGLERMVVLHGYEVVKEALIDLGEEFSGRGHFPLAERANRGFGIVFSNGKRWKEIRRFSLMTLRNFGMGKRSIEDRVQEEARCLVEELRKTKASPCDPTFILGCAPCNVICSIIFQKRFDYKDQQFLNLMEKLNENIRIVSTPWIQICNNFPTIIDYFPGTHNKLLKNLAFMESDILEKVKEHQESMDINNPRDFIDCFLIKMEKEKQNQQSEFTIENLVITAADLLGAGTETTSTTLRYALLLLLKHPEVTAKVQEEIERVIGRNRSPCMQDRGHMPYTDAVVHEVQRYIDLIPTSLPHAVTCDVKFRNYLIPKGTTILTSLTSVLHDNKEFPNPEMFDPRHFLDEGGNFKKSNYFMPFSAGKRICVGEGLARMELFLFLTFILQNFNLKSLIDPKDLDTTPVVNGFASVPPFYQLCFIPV

Test [12] has as its target Cytochrome P450 2D6 (Homo sapiens) (UniProt P10635). Nature of the test: qHTS Assay for Inhibitors and Substrates of Cytochrome P450 2D6 (AID 891; active means well fitted curve in the direction sought with a large enough effect; an effect the other way counts as inactive or inconclusive; further: nearly all actives have a fitted effect of over 60% in size; further: potency means the concentration at half of the fitted maximal effect). The note with it: recombinant CYP2D6, luciferin-ME EGE luminescence; series mostly up to 11.4 µM. In a few lines:
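Human CYP2D6 (5 nM) with 30 uM Luciferin-ME EGE (at Km) in 100 mM KPO4, compound preincubated 10 min, then NADPH regeneration system for 60 min at room temperature. Luciferin read by luminescence; normalized to 1.43 uM quinidine.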

A short description of test [13]: Confirmation and Secondary Assay for Modulators of Hemoglobin Beta Chain Splicing at IVS2 654 locus (AID 910; active means well fitted curve in the direction sought with a large enough effect; an effect the other way counts as inactive or inconclusive;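 further: HeLa cells stably carrying EGFP split by mutant beta-globin IVS2-654 intron; % of control where 0% means no effect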). To be noted: HeLa EGFP-654 splicing reporter, GFP fluorescence, 48 h; series mostly up to 38.3 µM. In a few lines:
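HeLa cells stably expressing EGFP interrupted by β-globin IVS2-654 intron, seeded overnight in Opti-MEM/2% FCS, then treated 2 days at 37 °C. Restored splicing read as total peak GFP intensity per well by laser scanning cytometry (488 nm excitation, 500–520 nm emission); 500 nM antisense PNA as control.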

Test [14] is described as follows: Confirmation and Secondary Assay for Modulators of Hemoglobin Beta Chain Splicing at IVS2 705 locus (AID 930; active means well fitted curve in the direction sought with a large enough effect; an effect the other way counts as inactive or inconclusive;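 further: HeLa cells stably expressing the EGFP-705 splicing reporter; GFP fluorescence per well restored by corrected splicing of the IVS2-705 intron in EGFP; % of control where 0% means no effect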). To be noted: HeLa EGFP-705 splicing reporter, GFP fluorescence, 48 h; series mostly up to 38.3 µM. The method, boiled down: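 HeLa EGFP-705 reporter; 500 cells/well, o/n 37C 5% CO2; cpd 2 d; 488 ex/500-520 em laser scan; total peak GFP intensity/well. Ref: 500 nM […] antisense PNA.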

Cytochrome P450 1A2 (Homo sapiens), sequence (P05177 whole entry, looked up): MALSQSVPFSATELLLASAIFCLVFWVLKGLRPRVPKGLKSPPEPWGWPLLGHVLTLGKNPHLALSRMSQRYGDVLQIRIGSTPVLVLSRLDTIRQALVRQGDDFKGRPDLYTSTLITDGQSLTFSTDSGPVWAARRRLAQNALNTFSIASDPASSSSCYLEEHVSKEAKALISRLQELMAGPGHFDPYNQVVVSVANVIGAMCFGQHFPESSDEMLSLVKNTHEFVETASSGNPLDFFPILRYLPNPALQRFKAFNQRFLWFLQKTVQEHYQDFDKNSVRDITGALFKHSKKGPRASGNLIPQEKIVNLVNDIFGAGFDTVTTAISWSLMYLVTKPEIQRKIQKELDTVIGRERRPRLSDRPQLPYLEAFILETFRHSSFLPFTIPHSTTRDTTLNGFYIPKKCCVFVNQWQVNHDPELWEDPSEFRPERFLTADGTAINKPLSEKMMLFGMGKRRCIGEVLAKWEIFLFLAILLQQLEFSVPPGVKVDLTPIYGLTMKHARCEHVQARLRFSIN
Glucocorticoid receptor (Homo sapiens), sequence (P04150 whole entry, looked up, the tested form may be a part): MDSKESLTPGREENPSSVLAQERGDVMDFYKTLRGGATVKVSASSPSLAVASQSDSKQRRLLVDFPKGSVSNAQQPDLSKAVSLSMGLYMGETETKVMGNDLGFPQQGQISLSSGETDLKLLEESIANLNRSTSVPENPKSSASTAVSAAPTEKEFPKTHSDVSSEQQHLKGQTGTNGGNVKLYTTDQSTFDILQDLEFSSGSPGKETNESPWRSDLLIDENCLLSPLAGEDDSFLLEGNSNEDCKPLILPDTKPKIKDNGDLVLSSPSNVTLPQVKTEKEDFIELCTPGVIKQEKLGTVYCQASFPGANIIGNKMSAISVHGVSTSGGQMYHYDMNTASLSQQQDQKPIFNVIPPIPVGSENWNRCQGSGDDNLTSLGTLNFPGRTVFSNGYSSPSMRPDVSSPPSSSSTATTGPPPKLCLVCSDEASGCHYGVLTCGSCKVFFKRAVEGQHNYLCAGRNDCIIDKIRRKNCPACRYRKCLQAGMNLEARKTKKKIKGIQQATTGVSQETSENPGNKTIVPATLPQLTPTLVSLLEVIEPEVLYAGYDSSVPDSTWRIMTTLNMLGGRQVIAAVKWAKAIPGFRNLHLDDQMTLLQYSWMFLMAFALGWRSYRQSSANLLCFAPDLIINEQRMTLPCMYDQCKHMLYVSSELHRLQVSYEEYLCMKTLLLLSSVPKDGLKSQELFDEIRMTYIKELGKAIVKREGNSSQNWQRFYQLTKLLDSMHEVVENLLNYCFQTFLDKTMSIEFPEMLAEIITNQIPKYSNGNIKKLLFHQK
3',5'-cyclic-AMP phosphodiesterase 4B (Homo sapiens), sequence (Q07343 whole entry, looked up): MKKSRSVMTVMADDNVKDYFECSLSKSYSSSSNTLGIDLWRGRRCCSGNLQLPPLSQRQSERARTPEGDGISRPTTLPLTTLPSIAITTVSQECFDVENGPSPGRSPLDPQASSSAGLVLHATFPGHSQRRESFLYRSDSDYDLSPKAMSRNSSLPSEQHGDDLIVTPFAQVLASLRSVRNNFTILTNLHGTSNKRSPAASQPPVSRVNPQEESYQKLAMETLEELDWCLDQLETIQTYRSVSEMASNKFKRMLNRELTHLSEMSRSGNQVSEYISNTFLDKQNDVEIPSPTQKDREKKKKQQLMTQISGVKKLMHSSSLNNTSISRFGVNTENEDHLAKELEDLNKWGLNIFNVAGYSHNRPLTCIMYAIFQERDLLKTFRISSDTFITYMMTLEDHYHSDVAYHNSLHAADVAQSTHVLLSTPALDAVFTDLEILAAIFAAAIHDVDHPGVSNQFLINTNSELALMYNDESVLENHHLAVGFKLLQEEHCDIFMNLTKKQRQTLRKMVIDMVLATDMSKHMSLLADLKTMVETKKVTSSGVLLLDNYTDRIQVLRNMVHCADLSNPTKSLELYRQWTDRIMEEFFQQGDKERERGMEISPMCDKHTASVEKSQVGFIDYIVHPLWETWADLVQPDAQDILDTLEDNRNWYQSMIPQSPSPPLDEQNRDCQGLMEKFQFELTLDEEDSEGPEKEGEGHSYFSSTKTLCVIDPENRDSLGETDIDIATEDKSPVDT
Cytochrome P450 3A4 (Homo sapiens), sequence (P08684 whole entry, looked up): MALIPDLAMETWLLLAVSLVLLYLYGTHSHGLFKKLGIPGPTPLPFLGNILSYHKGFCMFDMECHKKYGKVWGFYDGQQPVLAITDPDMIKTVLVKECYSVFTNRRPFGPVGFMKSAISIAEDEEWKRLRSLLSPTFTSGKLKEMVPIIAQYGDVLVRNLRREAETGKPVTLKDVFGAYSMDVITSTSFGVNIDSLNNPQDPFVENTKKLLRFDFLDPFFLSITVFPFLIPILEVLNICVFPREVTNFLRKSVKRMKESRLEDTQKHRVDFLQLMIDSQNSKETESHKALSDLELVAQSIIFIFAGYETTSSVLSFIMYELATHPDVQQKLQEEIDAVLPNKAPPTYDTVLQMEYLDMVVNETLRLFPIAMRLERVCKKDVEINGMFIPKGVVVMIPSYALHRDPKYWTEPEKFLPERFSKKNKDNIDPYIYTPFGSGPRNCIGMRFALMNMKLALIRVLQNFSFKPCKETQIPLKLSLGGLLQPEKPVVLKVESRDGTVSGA
Cytochrome P450 2D6 (Homo sapiens), sequence (P10635 whole entry, looked up): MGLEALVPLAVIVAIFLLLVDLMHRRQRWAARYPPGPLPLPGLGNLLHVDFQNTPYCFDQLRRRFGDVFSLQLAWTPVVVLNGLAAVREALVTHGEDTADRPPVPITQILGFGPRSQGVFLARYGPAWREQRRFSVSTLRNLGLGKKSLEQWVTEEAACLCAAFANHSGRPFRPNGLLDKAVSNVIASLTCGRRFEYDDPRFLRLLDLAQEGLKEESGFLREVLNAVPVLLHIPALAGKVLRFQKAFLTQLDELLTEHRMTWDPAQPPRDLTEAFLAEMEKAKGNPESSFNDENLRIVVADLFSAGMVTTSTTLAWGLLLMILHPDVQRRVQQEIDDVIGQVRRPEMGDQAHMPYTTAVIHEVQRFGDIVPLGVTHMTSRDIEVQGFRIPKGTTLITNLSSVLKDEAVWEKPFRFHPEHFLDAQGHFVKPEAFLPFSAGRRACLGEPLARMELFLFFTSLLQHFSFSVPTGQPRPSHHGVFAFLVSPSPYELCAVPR

On to `COc1cc2nncc(SCc3ccc(Cl)c(Cl)c3)c2cc1OC`, for which the Potency in [1] is greater than 11.4 µM; in test [3], 0.794 µM (active); in [6], greater than 46 µM; in test [7], greater than 9.22 µM; in [11], 2.51 µM (active). For the same molecule, the activity change, negative = inhibition in test [2] is 0.364%; in [4] it was 1.06%. For the same molecule, the activity, negative = inhibition in test [5] is -13.6%. The Potency entry in test [8], in [9] and in test [10] was “inactive” each time.

With `O=S1(=O)[C@H]([C@H]2CC3c4ccccc4C2c2ccccc23)[C@@H](N2CCCCC2)[C@@H]1c1ccccc1`, the Potency in [1] is greater than 11.4 µM; in test [6] it was greater than 46 µM; in [7], greater than 9.22 µM; in test [12], 3.16 µM (active); in test [11] it was 2.51 µM (active). Further, the activity change, negative = inhibition was 28.4% in test [2], 1.6% [at 2.29 µM] in [3] and -27.2% in test [4]. Besides, in test [5], the activity, negative = inhibition is 10.9%. The Potency entry in test [8], in test [9] and in [10] was “inactive” throughout.

With `Cc1cnc(CNc2nc(-c3cccnc3)nc3ccccc23)cn1`, the molecule was classed as inactive in test [13] and in test [14].

With `CN(C)C(=O)c1ccc(-c2nc(Nc3ccncc3)c3ccccc3n2)cc1`, the call in test [13] and in [14] was inactive.

On to `Clc1ccc(-c2noc(CN3CCCCC3)n2)cc1`, for which the Potency in [1] is greater than 11.4 µM; in test [3], 0.631 µM (active); in test [6] it was greater than 46 µM; in test [7], greater than 9.22 µM; in test [11], 1.58 µM (active). Also, the activity change, negative = inhibition in [2] was 1.13%; in test [4] it was 2.07%. For the same molecule, the activity, negative = inhibition in test [5] was -0.202%. The Potency entry in [8] and in test [9] was “inactive” in each case.

Regarding `CC[C@@]1([N+](=O)[O-])C[C@H]2C=C[C@@H]1C2`, the Potency is greater than 11.4 µM in test [1], greater than 46 µM in [6] and greater than 9.22 µM in [7]. Also, the results for the activity change, negative = inhibition in test [2], in test [3] and in test [4] were 9.4%, -12.9% [at 2.29 µM] and 4.68%, respectively. Besides, the activity, negative = inhibition in [5] was 3.53%. Further, the Potency entry in test [8], in [9], in test [12] and in test [11] was “inactive” throughout.

As for `Cn1c(=O)c2c(nc(N/N=C\c3ccccc3C(=O)O)n2C)n(C)c1=O`, the figures for the Potency in [1], in test [6] and in test [7] were greater than 11.4 µM, greater than 46 µM and greater than 9.22 µM, respectively. Moreover, the activity change, negative = inhibition in [2] was -10.8%; in test [4], 5.57%. In addition, the Potency entry in test [3], in test [8], in test [9] and in test [11] was “inactive” in each case. Further, the activity, negative = inhibition in [5] is 3.2%.

With `CS[C@]12C(=O)C[C@]3(C)[C@@H](CC[C@@]3(O)C(=O)CO)[C@@H]1CCC1=CC(=O)CC[C@]12C`, the Potency was greater than 11.4 µM in [1], greater than 46 µM in test [6], greater than 9.22 µM in test [7] and 3.16 µM (active) in [11]. The activity change, negative = inhibition in test [2] was 0.905%; in test [3] it was -24.3% [at 2.29 µM]; in test [4] it was 1.52%. The activity, negative = inhibition in test [5] is -2.04%. Moreover, the Potency entry in test [8] and in test [9] was “inactive” throughout.

In the case of `O=[N+]([O-])c1cc(Cc2cc([N+](=O)[O-])c3cccnc3c2O)c(O)c2ncccc12`, the Potency was greater than 11.4 µM in [1], greater than 46 µM in test [6], greater than 9.22 µM in [7] and 2.51 µM (active) in test [11]. In addition, the activity change, negative = inhibition was 18.2% in test [2], -31.1% [at 2.29 µM] in [3] and -16.4% in test [4]. In addition, the activity, negative = inhibition in [5] was -1.87%. For the same molecule, the Potency result in test [8] and in test [9] was “inactive” throughout.
